UHRF1 MBD2 ctr: human UHRF1 methylated DNA binding inhibitors; Q96T88; UHRF1 binding to methylated oligo, TR-FRET; 0.75% of 370,000 active; inhibition, % at 4.4 µM; in the data active = inhibition above about 21%;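 note: UHRF1 SRA domain binding a hemimethylated CpG hairpin DNA probe; 0% = median of test compound wells and 100% = reference inhibitor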
LEDGF integ inh: blocks HIV-1 LEDGF/p75-dependent DNA integration; inhibition, % at 3.7 µM; 0.64% of 370,000 active; TR-FRET IN-LEDGF/p75 DNA integration, Eu/Cy5;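 active = inhibition above the screen-wide mean plus 3 SD, cut at about 13% in these data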;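 note: signal is the Cy5 over europium emission ratio at 671 and 618 nm; 0% = plate median of compound wells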
ABHD5 PLIN5 PPI: ABHD5-PLIN5 protein interaction inhibition. Q00G26+Q8WTS1. Split G. princeps luciferase complementation, luminescence, 4 h. inhibition, % at 4 µM. 0.78% of 360,000 active;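 active = inhibition above the mean inhibition across every tested compound plus 3 SD, cut at about 22% in these data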;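 note: 0% = DMSO only wells and the 100% control is not disclosed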
rCAG binder: r(CAG) repeat RNA binding; TO-PRO-1 dye displacement fluorescence; inhibition, % at 3 µM; 1.3% of 370,000 active;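 active = inhibition above the plate cutoff, the mean of all test compounds on that plate plus 3 SD, cut at about 35% in these data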;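 note: 0% = DMSO alone and 100% = 100 µM mitoxantrone as full dye displacement; higher means more dye released from RNA so lower well fluorescence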
MBD2 inh: MBD2-methylated oligo binding inhibition. inhibition, % at 4.4 µM. 0.31% of 370,000 active. AID 686964. Q9UBB5. TR-FRET, MBD2 binding to methylated oligonucleotide; in the data active = inhibition above about 13%
Target sequence (Q9UBB5 whole entry, looked up): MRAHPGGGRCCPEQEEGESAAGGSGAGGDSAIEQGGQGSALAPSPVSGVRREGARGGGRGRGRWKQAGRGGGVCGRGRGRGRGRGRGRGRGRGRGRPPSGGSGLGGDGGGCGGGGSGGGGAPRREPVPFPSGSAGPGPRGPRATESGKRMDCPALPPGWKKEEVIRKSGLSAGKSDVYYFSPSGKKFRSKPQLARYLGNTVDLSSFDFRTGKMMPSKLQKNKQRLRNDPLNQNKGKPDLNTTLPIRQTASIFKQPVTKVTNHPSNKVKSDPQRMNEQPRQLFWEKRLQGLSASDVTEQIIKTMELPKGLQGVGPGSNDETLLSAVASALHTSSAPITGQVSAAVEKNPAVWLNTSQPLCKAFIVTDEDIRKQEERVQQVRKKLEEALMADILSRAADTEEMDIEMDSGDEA
PRMT1 FP inh: PRMT1 (human) inhibition, primary screen; Q99873; inhibition, % at 2.79 µM; recombinant PRMT1, activity-based probe fluorescence polarization; 1.3% of 370,000 active;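 active = inhibition above about 21% made by adding two undisclosed values, limit read from the data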
rCAG binder conf: r(CAG) RNA repeat binding, confirmation. inhibition, % at 3 µM. AID 652065. shares compounds with rCAG binder. TO-PRO-1 dye displacement fluorescence. 70% of 4,300 active;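 active = inhibition above a per-plate cutoff, the mean inhibition of sample wells plus 3 SD, cut at about 35% in these data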;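 note: loss of TO-PRO-1 fluorescence as compound displaces dye from 1x1 AA loop RNA; 0% = DMSO only wells and 100% = 100 µM mitoxantrone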
dCAG dye counter: disrupts DNA CAG TO-PRO-1 complex, flagging rCAG hits; AID 652068; 94% of 4,300 active; inhibition, % at 3 µM; shares compounds with rCAG binder; d(CAG) DNA oligo TO-PRO-1 dye displacement, fluorescence;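 active = inhibition above its plate's cutoff, the mean test-well inhibition plus 3 SD, cut at about 4.8% in these data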;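 note: 0% = DNA dye mix with DMSO and 100% = 100 µM mitoxantrone; hits displace the dye from DNA and so lower well fluorescence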
Active calls of the source: *; x = not tested or not shown. The list is not random: actives were taken first. Their share in the collection is about 4.1%.

SMILES	UHRF1 MBD2 ctr	LEDGF integ inh	ABHD5 PLIN5 PPI	rCAG binder	MBD2 inh	PRMT1 FP inh	rCAG binder conf	dCAG dye counter
N#CC(=C(O)CN1CCN(c2ccccc2F)CC1)c1nc(-c2ccc(Cl)cc2)cs1	1	-4	-1	51*	4	2	63*	24*
Cc1ccc(/C=N/NS(=O)(=O)c2ccc([N+](=O)[O-])cc2)o1	0	-1	10	-1	0	5	x	x
COC(=O)[C@]12C[C@H](CC(=O)NCc3cccc4ccccc34)C(=O)N(CCC3=CCCCC3)C1=C[C@H](C1CCCC1)O[C@@H]2C	-1	-1	x	5	0	-3	x	x
CN(C)c1ccc(/C=C(/NC(=O)c2ccccc2)C(=O)N/N=C/c2ccc([N+](=O)[O-])c(O)c2)cc1	-9	-5	4	67*	-8	7	62*	26*
COc1ccc(C(C(=O)N(C)C2CCCC2)N(Cc2ccc(F)cc2)C(=O)c2ccc3ccccc3c2)cc1OC (configuration not stated)	2	-1	x	8	4	4	x	x
CCCOc1ccc(C(=O)N/N=C/c2c[nH]c3ccc(Br)cc23)cc1	3	-1	-1	37*	-1	4	25	12*
Cc1ccc(S(=O)(=O)N2[C@@H](c3ccc(C(C)C)cc3)C(C(=O)O)=C[C@H]2C(C)(C)C)cc1	0	1	-4	69*	5	3	59*	23*
COC(=O)[C@]12C[C@H](CC(=O)NCCCCc3ccccc3)C(=O)N(CCC3=CCCCC3)C1=C[C@H](C1CCCC1)O[C@@H]2C	1	0	x	4	-3	3	x	x
NC(CO)c1csc(Nc2ccc(C(F)(F)F)cn2)n1 (configuration not stated)	-3	0	-5	9	3	-2	x	x
CCOc1ccc(Cc2nnc(SCC(=O)c3ccc(OC)cc3)o2)cc1	1	0	0	-4	-4	-1	x	x
O=C(O)c1ccc(/C=N\Nc2ccc(S(=O)(=O)N3CCOCC3)cc2[N+](=O)[O-])cc1	5	-3	0	1	4	5	x	x
COc1ccc(CCNC(=O)c2ccccc2NS(=O)(=O)c2c(F)cccc2F)cc1	0	-10	0	48*	1	6	33	9.9*
O=C1NC2=C(C(=O)CCC2)C(c2ccccc2Cl)N1 (configuration not stated)	-2	1	1	-2	4	-1	x	x
CC(=O)Nc1ccc(S(=O)(=O)Nc2nc3ccccc3nc2Nc2ccc(S(N)(=O)=O)cc2)cc1	-3	3	0	52*	3	0	35*	8.3*
Clc1cccc(Cc2c(-c3cccc(Br)c3)nc3ccc(Br)cn23)c1	-3	1	-1	52*	-2	-2	39*	9.1*
Cc1noc(NS(=O)(=O)c2ccc(NC(=O)c3cc(S(=O)(=O)N(C)c4ccccc4)ccc3Cl)cc2)c1C	-2	7	-9	77*	-7	-2	76*	41*
CCOc1ccc2nc(NC(=O)c3ccccn3)sc2c1	1	7	4	5	-3	-3	x	x
O=C(O)c1[nH]c2ccccc2c1C(c1c(F)cccc1Cl)c1c(C(=O)O)[nH]c2ccccc12	-1	4	2	57*	-5	2	32	8.0*
Cc1ccc(OCc2nnc(SCC(=O)Nc3ccc(S(=O)(=O)Nc4cc(C)nc(C)n4)cc3)n2Cc2ccco2)cc1	4	-2	x	38*	-3	2	47*	13*
O=C1/C(=C\c2ccccn2)SC(=S)N1c1ccc(S(=O)(=O)Nc2nccs2)cc1	-1	0	-15	65*	-1	5	83*	52*
COc1cc(/C=C2/SC(=S)N(CC(=O)O)C2=O)ccc1OC(=O)c1ccco1	-1	-4	-13	41*	0	2	46*	15*
Cc1cccc(NS(=O)(=O)c2nnc(NC(=O)C3CCCCC3)s2)c1	0	2	-2	37*	-3	3	20	5.3*
CC1(C)Cc2c(ccc3ccccc23)/C(=C/C(=O)N2CCCCC2)N1	7	2	0	1	-1	-2	x	x
CCOc1cc(/C=C(/C#N)c2ccc(F)cc2)ccc1OCc1ccc(C(=O)O)o1	-1	4	14	69*	3	0	68*	29*
Cc1ccc(C2(c3ccc(C)cc3)CC2C(=O)Nc2ccc([N+](=O)[O-])cc2O)cc1 (configuration not stated)	-2	8	-36	66*	0	6	62*	29*
SMILES	UHRF1 MBD2 ctr	LEDGF integ inh	ABHD5 PLIN5 PPI	rCAG binder	MBD2 inh	PRMT1 FP inh	rCAG binder conf	dCAG dye counter
O=C(O)c1cccc(NC(=S)NC(NC(=O)c2cccc([N+](=O)[O-])c2)C(Cl)(Cl)Cl)c1 (configuration not stated)	2	11	-5	53*	-7	0	30	8.7*
O=C(NCc1ccccc1)c1c[nH]c2ccc(S(=O)(=O)Nc3ccc4c(c3)OCCO4)cc2c1=O	-2	3	2	37*	4	1	33	12*
Clc1ccc(CN2CCN(/N=C/c3ccco3)CC2)cc1	18	-5	0	-5	9	-1	x	x
COc1ccc(Br)cc1C=NNC(=O)c1ccncc1	-2	-6	x	2	-2	7	x	x
N#CC1=C(S)N(c2ccccc2)C(c2ccc(-c3ccc(Cl)c(Cl)c3)o2)NC1=O (configuration not stated)	-7	6	0	84*	-3	14	91*	79*
Cc1ccc2nc(-c3ccc(NC(=O)CSCC(=O)O)cc3)sc2c1	-3	5	11	53*	5	-7	39*	11*
CC(C)(C)c1ccc(S(=O)(=O)N2CC(C(=O)O)Oc3ccc(Cl)cc32)cc1 (configuration not stated)	-3	1	-1	63*	-5	-1	63*	26*
COc1ccc([C@@H]2CC=C(C(=O)O)[C@H](c3ccccc3F)N2S(=O)(=O)c2ccccc2C)cc1	3	4	0	41*	1	-1	41*	11*
COc1ccc([C@H]2OC(=O)C[C@H]2C(=O)N2CCN(c3ccccc3C(F)(F)F)CC2)cc1OC	-4	-2	x	-1	-4	0	x	x
O=[N+]([O-])c1ccccc1/C=C/C=N/n1c(-c2cc(-c3ccccc3)n[nH]2)n[nH]c1=S	2	3	-7	12	2	-5	x	x
O=C(COc1ccc2c(c1)oc(=O)c1ccccc12)N[C@@H](Cc1c[nH]c2ccccc12)C(=O)O	0	-3	-3	51*	3	7	54*	18*
O=C1c2cc(O)cc(O)c2C(=O)c2c1cc(O)c([C@@H](CO)CCO)c2O	1	4	7	53*	-8	13	44*	19*

Bioassay records as filed in PubChem BioAssay.
